The panel holds about 83,000 compounds, 20% with a hit somewhere; the sample as a whole holds those more often.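 Single-dose data. Exposure time 48 hours. Values below 10 considered active.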 Unmarked numbers belong to inactive results. The source made the active and inactive calls.

The subject of this experiment is MDA-MB-468 breast. Put plainly: NCI-60 one-dose screen, 48 h (100 = growth as untreated, 0 = no growth, -100 = all killed). The conditions noted are these: 10 µM unless noted.
Take `Cc1ccc(C)c2c1sc1nc3n[nH]c(N)c3c(=N)n12`: the growth is 97.1%. Then `CC1=Nc2cnc(Nc3ccc(OCCN4CCCCC4)cc3)nc2Nc2ccccc21`, with 63.4%. Then `COc1cc(NC(=O)CCSc2nc3ccc(Cl)cc3c(=O)n2Cc2ccccc2)cc(OC)c1OC`, with 93%. As for `CC[C@]12C=CCN3CC[C@]4(C(=C(C(=O)OC)C1)Nc1cc5c(cc14)[C@@H]1[C@H](O5)[C@@H](O)[C@@]4(CC)CC(C(=O)OC)=C5Nc6cc(OC)ccc6[C@@]56CCN1[C@@H]46)[C@@H]32`, the figure is -36.8% (active). For `COc1nc2ccccc2cc1-c1nc2c(cnn2-c2ccc(Br)cc2)c(=O)[nH]1`, the growth was 5.52% (active). Then `CN1CSC(=S)N(Cc2ccccc2)C1`, with 7.55% (active). In the case of `Cc1nn(-c2nc(-c3cc4ccccc4oc3=O)cs2)c(C)c1N=Nc1ccccc1`, the growth is 103%. Then `O=C(COc1ccc(-c2nc3cc(Cl)c(Cl)cc3[nH]2)cc1)N=Nc1c(O)[nH]c2ccc(Cl)cc12`, with 68.5%. As for `Cc1ccc(Nc2c(C(N)=O)cnc3ccc(-c4csc(N)n4)cc23)cc1`, the figure is 83.9%; as for `Cn1ccnc1C(=O)/C=C/c1ccc(C(=O)Nc2ccccc2F)cc1`, 22.3%; as for `CCOC(=O)c1ccc(Nc2ccnc(SCC(=O)c3ccc(C#N)cc3)n2)cc1`, 48.1%.

As to `COc1ccc(-c2cc(-c3nnc(SCC(=O)Nc4ccc(C(C)=O)cc4)o3)c3ccccc3n2)cc1`, the growth was 45.5%. For `CCN(CCCCCCN1CC(=O)N(CCCCCCN(CC)Cc2ccccc2OC)CC1=O)Cc1ccccc1OC`, the growth was 84%.

These data come from PubChem BioAssay (NCI).
